Source: the supplement of paper PMC10646978
± gives the standard deviation.

Assays:
Details in all cases: modulator concentration 10 µM
[1] = tested on: RAW-Dual (murine macrophage reporter line); test: NF-kB reporter (SEAP) activity fold change vs agonist alone; higher = enhanced NF-kB activity
Procedure, shortened: (§1)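 In 384-well plates holding 50 000 RAW-Dual murine macrophage reporter cells per well, compound at 10 μM final was pre-incubated for 1 hour at 37 °C, after which a PRR agonist was added overnight. Supernatant SEAP read with QUANTI-Blue at 620 nm absorbance reported NF-κB, and Lucia luciferase read with QUANTI-Luc luminescence reported IRF. Fold change values come from dividing each reporter signal by the mean of agonist-only control wells on the same plate, averaged over replicate plates with propagated errors.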

[2] = tested on: RAW-Dual (murine macrophage reporter line); test: IRF reporter (Lucia luciferase) activity fold change vs agonist alone; higher = enhanced IRF activity
Procedure, shortened: as §1

[3] = tested on: RAW-Dual (murine macrophage reporter line); test: viability score (confluency relative to resting cells, overnight) (fraction); higher = more viable, active = viable (0.7 or more)
Procedure, shortened: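 Overnight exposure to 10 μM final compound was carried out on RAW-Dual macrophages in 384-well plates. IncuCyte software generated two confluency masks over all wells imaged with IncuCyte. The viability score gives confluency in relation to resting cells. A compound met the cutoff if each mask exceeded 70% of resting cells.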

[4] = agonist: CpG ODN 1826 0.5 ug/mL

| SMILES | NF-kB reporter [1, 4] | NF-kB reporter ([1]; agonist: LPS 0.1 ug/mL) | NF-kB reporter ([1]; agonist: MPLA […]) | IRF reporter ([2]; agonist: 3'3'-cGAMP 10 ug/mL) | IRF reporter ([2]; agonist: LPS 0.1 ug/mL) | IRF reporter ([2]; agonist: MPLA […]) | viability score [3] |
| --- | --- | --- | --- | --- | --- | --- | --- |
| O=C1CCC(=O)N1C1CC2CCC(C1)N2C(=O)c1cnccn1 (stereo not drawn) | 0.892 ± 0.056 | 0.903 ± 0.081 | 1.06 ± 0.057 | 1.03 ± 0.053 | 1.22 ± 0.19 | 1.31 ± 0.41 | 0.954 (active) |
| Cc1cn2c(nc1=O)OC1C(O)C(CO)OC12 (stereo not drawn) | 1.01 ± 0.08 | 1.02 ± 0.075 | 0.953 ± 0.091 | 1.02 ± 0.048 | 1.29 ± 0.2 | 1.44 ± 0.4 | 1.03 (active) |
| C1N2CN3CN1CN(C2)C3 | 1.07 ± 0.085 | 1.04 ± 0.054 | 1.03 ± 0.033 | 0.961 ± 0.055 | 0.958 ± 0.092 | 0.949 ± 0.076 | 1 (active) |
| O=[N+]([O-])c1ccc(-n2cccc2C=NNc2nc(N3CCOCC3)nc(N3CCOCC3)n2)cc1 | 0.961 ± 0.42 | 1.09 ± 0.085 | 1.14 ± 0.13 | 0.691 ± 0.022 | 0.999 ± 0.1 | 1.25 ± 0.16 | 1 (active) |
| O=C1NC(=O)[C@@H](c2cn3c4c(cccc24)CCC3)[C@@H]1c1c[nH]c2ccccc12 | 1.1 ± 0.051 | 1.02 ± 0.17 | 1.12 ± 0.13 | 0.971 ± 0.058 | 0.921 ± 0.18 | 0.948 ± 0.27 | 1.01 (active) |
| CN(C)c1nc(CNS(C)(=O)=O)nc(N2CCCCC2)n1 | 1 ± 0.092 | 1.08 ± 0.091 | 1.03 ± 0.044 | 0.991 ± 0.044 | 1.03 ± 0.071 | 0.965 ± 0.21 | 1 (active) |
| COc1ccc(CNC2CCCc3ccccc32)c(OC)c1 (stereo not drawn) | 0.48 ± 0.13 | 0.812 ± 0.088 | 0.775 ± 0.12 | 0.615 ± 0.027 | 1.23 ± 0.13 | 1.61 ± 0.17 | 0.94 (active) |
| C#Cc1cccc(Nc2ncnc3cc(OCCOC)c(OCCOC)cc23)c1 | 0.819 ± 0.051 | 1.1 ± 0.092 | 0.945 ± 0.05 | 0.948 ± 0.055 | 1.05 ± 0.16 | 1.13 ± 0.3 | 0.993 (active) |
| CC1(COc2ccc3c(c2)ncn3-c2ccc3cccc(N4CCC(N)CC4)c3n2)COC1 | 0.379 ± 0.25 | 0.397 ± 0.099 | 2.05 ± 0.24 | 0.0544 ± 0.0038 | 0.345 ± 0.037 | 0.339 ± 0.06 | 0.464 (inactive) |
| N#Cc1c(-n2ncnc2-c2cccc([N+](=O)[O-])c2)sc2c1CCCC2 | 0.954 ± 0.063 | 1.05 ± 0.085 | 0.932 ± 0.073 | 0.932 ± 0.033 | 1.46 ± 0.12 | 1.2 ± 0.15 | 1 (active) |
| COC(=O)C1=C(C#N)NC(C)=C(C(=O)OC(C)C)C1c1cccc([N+](=O)[O-])c1 (stereo not drawn) | 0.832 ± 0.041 | 1.01 ± 0.097 | 0.929 ± 0.04 | 0.978 ± 0.083 | 1.1 ± 0.068 | 1.19 ± 0.12 | 0.968 (active) |
| CC(C)NCC(O)COc1cccc2[nH]ccc12 (stereo not drawn) [Prestw-90] | 1.59 ± 0.38 | 0.968 ± 0.068 | 1.13 ± 0.13 | 1.01 ± 0.046 | 1.17 ± 0.13 | 1.17 ± 0.11 | 0.985 (active) |
| COc1ccc(Cl)cc1C(=O)N1CCC(S(=O)(=O)c2nncn2C)CC1 | 0.944 ± 0.051 | 1.04 ± 0.11 | 0.858 ± 0.038 | 1 ± 0.052 | 1.19 ± 0.085 | 1.11 ± 0.29 | 0.994 (active) |
| Oc1c(Br)cc(C=NNc2nc3ccccc3s2)c(O)c1Br | 0.957 ± 0.082 | 0.958 ± 0.098 | 1.08 ± 0.1 | 0.642 ± 0.069 | 1.35 ± 0.23 | 1.63 ± 0.44 | 1.03 (active) |
